Experimental data published in PubChem BioAssay (NCATS).
Results filed as inconclusive are left out. Unmarked numbers belong to inactive results. Active and inactive are the calls of the source. Calls follow the shape of the dose curve; as a rule, active = well fitted inhibition curve with a large enough effect; inconclusive = small, poorly fitted or top-dose-only effect; inactive = flat fitted curve, though single readings scatter.

target: Ubiquitin carboxyl-terminal hydrolase 1 (Homo sapiens) (UniProt O94782); experiment: Inhibitors of USP1/UAF1: Pilot qHTS (AID 504865); conditions: purified USP1/UAF1, Ub-rhodamine cleavage fluorescence; series mostly up to 114 µM; activity change, negative = inhibition: at the top concentration; also: nearly all actives have a fitted effect of over 35% in size;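 as to activity change, negative = inhibition: rhodamine fluorescence freed from ubiquitin-rhodamine substrate followed over time; top concentration of the series differs between compounds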
Summary of the method: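 USP1/UAF1 complex (1nM) preincubated with compound 15 min at room temperature, then Ub-Rho substrate (150nM final) added. Fluorescence read kinetically at 480/540 nm, 6 reads every 60 seconds. Buffer: 50mM HEPES pH 7.8, 0.5mM EDTA, 0.1 mg/ml BSA, 1mM TCEP, 0.01% Tween-20.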
% is scaled to controls: 0 for no effect and ±100 for the full control effect; potency is read from the fitted curve at half-maximal effect.

Ubiquitin carboxyl-terminal hydrolase 1 (Homo sapiens), sequence (O94782 whole entry, looked up): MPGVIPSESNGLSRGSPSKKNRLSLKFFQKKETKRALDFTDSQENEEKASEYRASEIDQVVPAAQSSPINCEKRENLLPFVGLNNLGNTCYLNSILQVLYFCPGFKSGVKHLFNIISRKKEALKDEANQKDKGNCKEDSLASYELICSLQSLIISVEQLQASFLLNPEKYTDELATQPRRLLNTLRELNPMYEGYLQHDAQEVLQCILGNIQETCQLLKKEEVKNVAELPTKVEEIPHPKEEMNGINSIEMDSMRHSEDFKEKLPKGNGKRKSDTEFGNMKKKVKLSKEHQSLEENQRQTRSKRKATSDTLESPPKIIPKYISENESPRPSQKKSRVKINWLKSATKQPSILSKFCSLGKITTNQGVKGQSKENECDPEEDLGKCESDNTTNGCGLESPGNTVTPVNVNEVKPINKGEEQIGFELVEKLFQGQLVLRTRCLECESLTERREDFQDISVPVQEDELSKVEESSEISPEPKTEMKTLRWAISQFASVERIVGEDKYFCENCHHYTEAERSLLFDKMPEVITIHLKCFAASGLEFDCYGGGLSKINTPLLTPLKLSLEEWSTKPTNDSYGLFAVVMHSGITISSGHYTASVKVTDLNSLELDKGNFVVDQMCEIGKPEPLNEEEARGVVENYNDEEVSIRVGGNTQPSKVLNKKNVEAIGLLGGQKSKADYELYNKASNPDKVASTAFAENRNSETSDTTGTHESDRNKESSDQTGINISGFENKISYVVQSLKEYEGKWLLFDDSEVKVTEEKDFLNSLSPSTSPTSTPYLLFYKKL

Question: Which “activity change, negative = inhibition” value does the source give for `OC(c1cc(C(F)(F)F)nc2c(C(F)(F)F)cccc12)C1CCCCN1` (configuration not stated) here?
Answer: Its value is -9.98%.

Question: `CCCCC(C=O)NC(=O)C(CC(C)C)NC(=O)OCc1ccccc1` (configuration not stated) was tested. Which “activity change, negative = inhibition” value did it give?
Answer: Its value is -11.8%.

Question: For `O=C1C(CCC(O)c2ccc(F)cc2)C(c2ccc(O)cc2)N1c1ccc(F)cc1` (configuration not stated), which “activity change, negative = inhibition” value is on record?
Answer: The value was -14.8%.

Question: How did the “activity change, negative = inhibition” value turn out when `COc1c(C)c2c(c(O)c1CC=C(C)CCC(=O)OCCN1CCOCC1)C(=O)OC2` was run?
Answer: The value was -2.22%.

Question: With `Cc1cc2nc3c(=O)[nH]c(=O)nc-3n(CC(O)C(O)C(O)CO)c2cc1C` (configuration not stated) as the compound, how does the Potency read?
Answer: The Potency was 31.6 µM (active).

Question: `CN(C)CCN(Cc1ccc(Cl)cc1)c1ccccn1` was tested. Which “activity change, negative = inhibition” value did it give?
Answer: Its value is 7.78% [at 54.9 µM].

Question: Which “activity change, negative = inhibition” value does the source give for `COc1nccc(-c2c(-c3ccc(F)cc3)ncn2C2CCC(O)CC2)n1` (configuration not stated) here?
Answer: The value was -1.25%.

Question: For `NS(=O)(=O)c1cc(Cl)c(Cl)c(S(N)(=O)=O)c1`, which “activity change, negative = inhibition” value is on record?
Answer: Its value is 16.6% [at 54.9 µM].

Question: How did the “activity change, negative = inhibition” value turn out when `CC1C(=O)OC2C(O)C34C5CC(C(C)(C)C)C36C(OC(=O)C6O)OC4(C(=O)O5)C12O` (configuration not stated) was run?
Answer: Its value is -4.31%.

Question: `CN1CCN2c3ncccc3Cc3ccccc3C2C1` (configuration not stated) was tested. Which Potency did it give?
Answer: The Potency was “inactive”.

Question: How did the “activity change, negative = inhibition” value turn out when `CC(C)CN(C[C@@H](O)[C@H](Cc1ccccc1)NC(=O)O[C@H]1CO[C@H]2OCC[C@H]21)S(=O)(=O)c1ccc(N)cc1` was run?
Answer: The value was -2.3%.

Question: `CC(NCCc1ccc(O)cc1)C(O)c1ccc(O)cc1` (configuration not stated) was tested. Which “activity change, negative = inhibition” value did it give?
Answer: The value was -13.9%.

Question: `CN1CC(=O)N2C(Cc3c([nH]c4ccccc34)[C@H]2c2ccc3c(c2)OCO3)C1=O` (some centres not stated) was tested. Which “activity change, negative = inhibition” value did it give?
Answer: The value was -11.6%.

Question: Which “activity change, negative = inhibition” value does the source give for `O=C(O)c1nc(=O)[nH]c(=O)[nH]1` here?
Answer: Its value is -6.75%.

Question: For `N#Cc1c(N(CC(=O)O)CC(=O)O)sc(C(=O)O)c1CC(=O)O`, which “activity change, negative = inhibition” value is on record?
Answer: The value was -4.15%.

Question: With `NCC1CCC(C(=O)O)CC1` (configuration not stated) as the compound, how does the “activity change, negative = inhibition” value read?
Answer: Its value is 14.2% [at 54.9 µM].

Question: Which Potency does the source give for `N#CC(c1ccc(Cl)cc1)c1c(Cl)cc(-n2ncc(=O)[nH]c2=O)cc1Cl` (configuration not stated) here?
Answer: The Potency was 79.4 µM (active).
